Source: PubChem BioAssay
Only some compounds are listed: those with a hit (about 1.3% of all), similar ones and a draw of the others.
MCL1-BIM inh: inhibitors of MCL1 binding to BIM-BH3, primary screen, biochemical, fluorescence polarization. AID 2057, 2009. Induced myeloid leukemia cell differentiation protein Mcl-1 (Homo sapiens), Q07820. GST-MCL1 / FITC-Bim-BH3 fluorescence polarization. 320,000 compounds, 0.68% hits. inhibition, % at 10.9 µM;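 active = inhibition above the mean inhibition of all tested compounds plus 3 SD, set per campaign, cut at about 40% in these data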;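 note: higher means more loss of mP so more displacement of Bim peptide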
EBV gp42 inh: Epstein-Barr virus gp42 inhibitors, primary screen, biochemical, uHTS, fluorescence polarization; Fluorescence polarization binding assay, mP read-out; inhibition, % (tested at 21.74 µM); 220,000 compounds, 0.42% hits; in the data active = inhibition above about 50%
MEX-5 binding: MEX-5 zinc finger RNA-binding disruptors – biochemical, C. elegans, fluorescence polarization, MLPCN library, primary screen. Zinc finger protein mex-5 (Caenorhabditis elegans), Q9XUB2. MEX-5/FITC-TCR2 RNA binding; hits give low values. activity score (negative = inhibition of binding), % at 10 µM. 300,000 compounds, 0.38% hits. AID 1832, 2009;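 active = inhibition past about -25% in most replicates, and total fluorescence under double the plate's negative control median, limit read from the data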
GLD-1 TGE inh: GLD-1/TGE RNA complex disruptors, primary screen, biochemical, fluorescence polarization; Female germline-specific tumor suppressor gld-1 (Caenorhabditis elegans), Q17339; purified GLD-1 + fluorescein TGE RNA; inhibition, % at 5.96 µM; 320,000 compounds, 0.44% hits; AID 2280, 2010;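 active = percent inhibition above a per-plate cutoff, the plate mean of test compounds plus 3 SD, cut at about 30% in these data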
Target sequence (Q17339 whole entry, looked up): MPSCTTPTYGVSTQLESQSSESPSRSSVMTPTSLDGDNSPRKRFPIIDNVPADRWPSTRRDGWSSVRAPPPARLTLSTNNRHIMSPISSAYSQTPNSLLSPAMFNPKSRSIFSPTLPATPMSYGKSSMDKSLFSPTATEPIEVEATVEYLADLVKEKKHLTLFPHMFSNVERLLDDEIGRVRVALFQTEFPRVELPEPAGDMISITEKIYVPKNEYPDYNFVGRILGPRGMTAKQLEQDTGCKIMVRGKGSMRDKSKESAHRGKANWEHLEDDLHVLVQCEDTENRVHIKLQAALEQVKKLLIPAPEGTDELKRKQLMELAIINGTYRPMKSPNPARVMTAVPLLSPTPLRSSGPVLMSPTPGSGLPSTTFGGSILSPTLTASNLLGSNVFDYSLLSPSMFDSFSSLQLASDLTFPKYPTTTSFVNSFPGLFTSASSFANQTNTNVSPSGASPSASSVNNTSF
BCLXL inh: inhibitors of human Bcl-xL, primary screen, biochemical, fluorescence polarization, HTS | 320,000 compounds, 0.7% hits | inhibition, % at 10.9 µM | GST-Bcl-xL / FITC-Bim BH3 peptide fluorescence polarization | AID 2129, 2009 | Bcl-2-like protein 1 (Homo sapiens), Q07817;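 active = inhibition above the mean of all tested compounds plus 3 SD, cutoff set per campaign, cut at about 30% in these data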;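 note: inhibitors lower millipolarization by displacing the labeled peptide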
GLD-1 TGE cf: GLD-1/TGE RNA binding inhibitors, retest, confirmation, biochemical, fluorescence polarization, triplicate; shares compounds with GLD-1 TGE inh; GLD-1/FL-TGE RNA fluorescence polarization; 550 compounds, 10% hits; inhibition, % at 5.96 µM;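 active = average inhibition across triplicates above the hit cutoff set in the primary screen, cut at about 32% in these data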
Large screens that a line does not name were inactive (follow-up assays come after a bar, where shown).

CC1CCCCN1Cc1c(O)ccc2c(=O)c(-c3ccccc3)coc12 (centres undefined)	MCL1-BIM inh 41, GLD-1 TGE inh 42, BCLXL inh 36 (no result: EBV gp42 inh) | GLD-1 TGE cf inactive
CC(=O)Nc1ccc(NC(=O)CCn2c(=S)oc3ccccc32)cc1	none
COc1ccc(CCC(=O)N2CCCC(Nc3ccccc3)C2)cc1OC (centres undefined)	none (no result: EBV gp42 inh)
COc1ccc(NC(=O)c2cc(=O)c3ccccc3o2)cn1	MCL1-BIM inh 48, GLD-1 TGE inh 41, BCLXL inh 44 | GLD-1 TGE cf inactive
Nc1c(NCCC2=CCCCC2)c(=O)[nH]c(=O)n1Cc1ccccc1	MCL1-BIM inh 41, MEX-5 binding -50, GLD-1 TGE inh 48, BCLXL inh 42 | GLD-1 TGE cf inactive
Cc1ccc(S(=O)(=O)c2c(N)n(CCCN(C)C)c3nc4ccccc4nc23)cc1	none
CCc1ccc(NC(=O)C2CCCN(S(=O)(=O)c3cnc[nH]3)C2)cc1 (centres undefined)	GLD-1 TGE inh 61 (no result: EBV gp42 inh) | GLD-1 TGE cf inactive
CCOc1ccc(-c2noc(-c3cccnc3)n2)cc1OCC	GLD-1 TGE inh 102 (no result: MEX-5 binding) | GLD-1 TGE cf inactive
CCN(Cc1ccccc1)C(=O)CCS(=O)(=O)c1ccc2c(c1)n(C)c(=O)c(=O)n2C	GLD-1 TGE inh 46 (no result: EBV gp42 inh) | GLD-1 TGE cf inactive
COc1ccc(OC)c(CC(=O)N2CCc3cc(OC)c(OC)cc3C2)c1	none (no result: EBV gp42 inh)
O=C1Nc2ccc(F)cc2C12Nc1ccccc1-c1nnc(SCc3ccccc3)nc1O2 (centres undefined)	none
Fc1ccc(-c2nc3c(Cl)cc(C(F)(F)F)cn3c2Cl)cc1	MEX-5 binding -26, GLD-1 TGE inh 38 | GLD-1 TGE cf inactive
C=CCN1C(=O)N/C(=C/c2ccc(C)o2)C1=O	GLD-1 TGE inh 42 | GLD-1 TGE cf inactive
CCn1c(CC(=O)Nc2ccc(F)cc2)nnc1SCC(=O)N1CCOCC1	none (no result: EBV gp42 inh)
Cc1ccc2nc3n(c(=O)c2c1)-c1ccc(Cl)cc1C(=O)NC3Cc1ccccc1 (centres undefined)	GLD-1 TGE inh 33 (no result: EBV gp42 inh, MEX-5 binding) | GLD-1 TGE cf inactive
N#CC1=C(N)Oc2c(oc(CO)cc2=O)C1c1ccccc1[N+](=O)[O-] (centres undefined)	GLD-1 TGE inh 37, BCLXL inh 38 | GLD-1 TGE cf inactive
CCOC(=O)c1c(C)nc2sc3c(=O)n(-c4ccc(OC)cc4)nnc3c2c1-c1ccc(OC)cc1	none
CC1Oc2ccccc2N(CC(=O)NCCN2CCOCC2)C1=O (centres undefined)	MCL1-BIM inh 49, GLD-1 TGE inh 37, BCLXL inh 31 (no result: EBV gp42 inh) | GLD-1 TGE cf inactive
N#CC1=C(N)C2=CCCC[C@H]2[C@H](c2ccccc2)C1(C#N)C#N	MCL1-BIM inh 42, GLD-1 TGE inh 40, BCLXL inh 35 | GLD-1 TGE cf inactive
C/C(=C\C(=O)c1cccnc1)Nc1ccc(O)cc1	GLD-1 TGE inh 31 | GLD-1 TGE cf inactive
COc1cc(-c2nc3ccc(C)cn3c2NCc2ccccc2)ccc1-c1cccc(Cl)c1	none (no result: MCL1-BIM inh, EBV gp42 inh, MEX-5 binding, BCLXL inh)
COc1ccc(CNC(=O)COC(=O)c2ccccn2)cc1	none (no result: MEX-5 binding)
Cc1cc(NC(=O)CCC(=O)N(CC(=O)NC2CCCC2)c2ccc(C(C)C)cc2)no1	none (no result: EBV gp42 inh)
COc1cccc(NC(=O)COC(=O)C2CC2)c1	none (no result: MCL1-BIM inh, EBV gp42 inh, MEX-5 binding, BCLXL inh)
C=CCC1(/C=N/O)CCOC(C)(C)C1 (centres undefined)	none (no result: MEX-5 binding)
O=C(Nc1ccc(-c2csc(-c3ccccc3)n2)cc1)c1ccccc1Cl	none
CCCCn1nnnc1SCC(=O)Nc1cccc(C)n1	none
CCc1cccc(C)c1NC(=O)C1=C(C(=O)O)CCCC1	GLD-1 TGE inh 39 | GLD-1 TGE cf inactive
NS(=O)(=O)c1ccc(CCNC(=O)c2ccc(C#CC3(O)CCCCC3)cc2)cc1	none
N#Cc1c(NCCO)nc(NCc2ccccc2)c2c1CCN(Cc1ccccc1)C2	MCL1-BIM inh 50, GLD-1 TGE inh 36, BCLXL inh 46 | GLD-1 TGE cf inactive
